Bioassay records from PubChem.
This is a sample that favours compounds with a hit; in the whole collection about 4.1% have one here.
ssDAF12 agonist = S. stercoralis DAF-12 nuclear receptor activators, primary screen, cell-based, luminescence, HEK293, GRIP1 co-expression, lit1-tk-luc; HEK293 ssDAF-12/GRIP1 lit1-tk-luc reporter; % of 3 µM dafachronic acid response; activation, % at 6.8 µM; 1% of 370,000 active; AID 652126, 2013;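 active = activation above the mean over all tested compounds plus 3 SD, cut at about 0.9% in these data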;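 also: 0% = DMSO-only wells and 100% = 3 µM delta7-dafachronic acid wells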
hgDAF12 agonist = H. glycines DAF-12 receptor agonists, primary screen, cell-based, luminescence, HEK293, GAL4 fusion, UAS-luciferase; AID 687014, 2013; Nuclear hormone receptor DAF-12 (Heterodera glycines), GAL4 fusion; HEK293 GAL4-hgDAF12 UAS-luciferase reporter, agonist luminescence; normalized to butyrate control; 1.8% of 370,000 active; activation, % at 6.8 µM;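 active = activation above a cutoff set at the mean of all screened compounds plus 3 SD, cut at about 10% in these data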;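 also: 0% = DMSO wells and 100% = sodium butyrate wells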
DAX1 inh-1 = DAX1 (NR0B1) inhibitors, primary screen, cell-based, HEK293, Gal4-DAX1, luciferase luminescence; inhibition, % at 6.75 µM; HEK293 Gal4-DAX1 luciferase reporter; 0.99% of 340,000 active; Nuclear receptor subfamily 0 group B member 1 (Homo sapiens), P51843;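 active = inhibition above the mean over all tested compounds plus 3 SD, cut at about 4.2% in these data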;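 also: 0% = DAX1-transfected cells with DMSO and 100% = empty-vector control cells with DMSO; inhibition shows as a rise in luminescence from relieved DAX1 repression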
hcDAF12 agonist = H. contortus DAF-12 nuclear receptor activators, primary screen, cell-based, luminescence, HEK293, lit1-tk-luc reporter. HEK293 hcDAF-12 lit1-tk-luc reporter; 0% DMSO, 100% Δ7-dafachronic acid. AID 652067, 2013. activation, % at 6.8 µM. 1.4% of 370,000 active;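 active = activation above the mean of all tested compounds plus 3 SD, cut at about 5.5% in these data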;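 also: 100% = response to 3 µM Δ7-dafachronic acid high control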
DAX1 inh-2 = DAX1 (NR0B1) inhibitors on StAR promoter, primary screen, cell-based, luminescence, SF-1 (NR5A1), full-length DAX-1; inhibition, % at 6.8 µM; AID 652010, 2013; 1.1% of 370,000 active; HEK293T StAR-luciferase reporter, SF-1/DAX-1 repression relief;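 active = inhibition above the mean over all tested compounds plus 3 SD, cut at about 3.6% in these data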;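 also: 0% = DAX-1 cells with DMSO and 100% = cells lacking DAX-1 with DMSO; higher inhibition means more luminescence from relief of DAX-1 repression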
hgDAF12 conf = H. glycines DAF-12 receptor agonists, confirmation, cell-based, luminescence, HEK293, GAL4-LBD fusion. shares compounds with hgDAF12 agonist. HEK293 GAL4-hgDAF12 luciferase reporter, agonist mode; percent of butyrate response. activation, % at 6.8 µM. 80% of 3,300 active. AID 743050, 2013;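 active = mean activation over triplicate wells above the hit cutoff derived from the earlier primary screen, cut at about 11% in these data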;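 also: 0% = DMSO low control and 100% = 2 mM sodium butyrate high control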
LXR ag 2 = LXR agonists, Gal4 luciferase reporter, confirmation, counter-screen for hgDAF-12 agonist project, cell-based, luminescence, HEK293, H. glycines campaign | 24 h | activation, % at 6.8 µM | 3,300 tested, under 10 active | shares compounds with hgDAF12 agonist;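 active = mean activation of the triplicate above a set limit carried over from the primary screen, none filed active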
Target sequence (P55055 whole entry, looked up, the tested form may be a part): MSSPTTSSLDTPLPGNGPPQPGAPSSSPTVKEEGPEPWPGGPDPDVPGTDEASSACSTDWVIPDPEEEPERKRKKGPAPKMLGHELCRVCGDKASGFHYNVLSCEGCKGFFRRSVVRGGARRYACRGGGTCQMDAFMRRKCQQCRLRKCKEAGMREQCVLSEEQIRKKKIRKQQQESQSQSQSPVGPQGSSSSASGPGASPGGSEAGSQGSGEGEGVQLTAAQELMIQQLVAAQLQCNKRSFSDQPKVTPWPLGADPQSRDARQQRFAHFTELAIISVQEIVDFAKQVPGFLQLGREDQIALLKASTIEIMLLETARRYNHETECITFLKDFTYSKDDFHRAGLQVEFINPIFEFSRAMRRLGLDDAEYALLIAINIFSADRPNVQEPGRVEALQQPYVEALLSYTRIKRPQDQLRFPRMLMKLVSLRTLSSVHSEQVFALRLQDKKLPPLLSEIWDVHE
* = called active by the depositor; nt = no result shown.

SMILES | ssDAF12 agonist | hgDAF12 agonist | DAX1 inh-1 | hcDAF12 agonist | DAX1 inh-2 | hgDAF12 conf | LXR ag 2
CC(=O)c1cccc(NC(=O)c2cc(-c3ccco3)on2)c1 | -1 | 4 | 1 | -1 | 0 | nt | nt
COc1ccc(C(=O)[C@H]2[C@H]3C(=O)N(c4ccc(OC(C)=O)cc4)C(=O)[C@H]3C3C=CC=NN32)cc1 (some centres not stated) | 0 | 2 | 3 | -1 | -1 | nt | nt
O=C(Nc1ccc(NC(=O)c2ccco2)nc1)c1cccc(F)c1 | 0 | 13* | 0 | 3 | 3 | 16* | 1
Fc1ccccc1Cn1nnc(-c2ccc3c(c2)OCO3)n1 | 1.3* | 14* | 4 | 5 | 3.7* | 19* | 1
O=C(Cc1ccccc1)N/N=C/c1ccc2c(c1)OCO2 | -1 | 16* | nt | 4 | 1 | 12* | 0
COc1cc(OC)c(C2=NOC(C(=O)N3CCc4ccccc4C3)C2)cc1Cl (configuration not stated) | -1 | 14* | 0 | -1 | 0 | -4 | 0
CC(O)(c1ccc(F)c(F)c1)c1nc(-c2cc3ccccc3o2)cs1 (configuration not stated) | -1 | -1 | nt | 2 | -1 | nt | nt
CC(C)(C)NC(=S)NCCc1ccccc1 | 1 | 14* | 3 | 5 | 3 | 11* | 0
Cc1ccc(NC(=O)c2cc(F)c(F)cc2Cl)nc1 | 0 | 17* | 1 | 1 | 3 | 11* | 0
O=C(N/N=C\c1ccc2c(c1)OCO2)c1ccco1 | 1 | 14* | 4 | 2 | 3 | 12* | 1
O=C(Nc1cccc(Cl)c1)c1ccc2c(c1)OCCO2 | 1 | 21* | 2 | 6.5* | 2 | 18* | 1
Cc1ccc(-c2nc3ccc(Cl)cc3n2OC(C)C(=O)O)cc1 (configuration not stated) | 0 | 23* | 2 | 4 | 3 | 13* | 1
O=C(Nc1nc2c(Br)cccc2s1)c1ccc2c(c1)OCCO2 | 0 | 15* | nt | 3 | nt | 5 | 1
COc1ccc(C(=O)Nc2ccc([N+](=O)[O-])cn2)c(OC)c1 | 0 | 19* | 4 | 4 | 3 | 20* | 1
CN1CCN(/C=N/c2sc3c(c2C#N)CCCCC3)CC1 | 1 | 19* | 6.8* | 6.4* | 1 | 19* | 1
O=C(Nc1cccc(Cl)c1)c1ccc(OC(=S)N2CCOCC2)cc1 | -1 | 19* | -2 | 1 | 1 | 7 | 0
COc1ccc(C2CC(c3ccc4ccccc4c3)=NN2C(=O)CN2CCC(C(N)=O)CC2)cc1 (configuration not stated) | -1 | 13* | 3 | 3 | 3 | 5 | 0
COC(=O)C1=C(C)N(Cc2ccc(C(F)(F)F)cc2)C(=NCc2ccccc2C(F)(F)F)NC1c1cccc(Cl)c1 (configuration not stated) | 0 | 6 | nt | 1 | 1 | nt | nt
C/C(CC(=O)Nc1ccc(Cl)cc1C(F)(F)F)=N\NC(=O)c1ccccn1 | 0 | 15* | 0 | 4 | 2 | 6 | 0
CCCCNC(=O)C1C(c2ccc(C(F)(F)F)cc2)=Nc2ccccc2N1C(=O)C1CCN(C(C)=O)CC1 (configuration not stated) | -1 | 2 | nt | 0 | 0 | nt | nt
CC(=O)c1sc(Nc2nc3cc4c(cc3s2)OCO4)nc1C | -2 | 2 | 1 | -1 | 2 | nt | nt
CCOC(=O)[C@@H]1CSCCS(=O)(=O)N1C(=O)[C@H](C)NC(=O)OC(C)(C)C | 0 | 2 | nt | 1 | -1 | nt | nt
O=C(c1ccc(F)cc1Cl)N(Cc1ccccn1)CC1CCCO1 (configuration not stated) | -1 | 31* | nt | -2 | 0 | 1 | 0
COc1ccc(CN(C(=O)c2oc3cc(C)ccc3c2C)C2CCS(=O)(=O)C2)cc1OC (configuration not stated) | -1 | -1 | 1 | -2 | -1 | nt | nt
Cc1ccc(-c2cc(C(=O)N3CCCCCC3)no2)cc1 | 1.3* | 14* | 0 | 5 | 3 | 21* | 1
SMILES | ssDAF12 agonist | hgDAF12 agonist | DAX1 inh-1 | hcDAF12 agonist | DAX1 inh-2 | hgDAF12 conf | LXR ag 2
COc1ccc(-c2cc(=O)c3cc(C)ccc3[nH]2)cc1 | 1 | 16* | 0 | 5.7* | 3 | 16* | 1
CCOC(=O)c1c(C)[nH]c(N=Nc2ccc(OC)cc2)c1C | -1 | 9 | 4 | 1 | 3 | nt | nt
N#Cc1ccc(C(=O)Nc2cc(C3CC3)nn2-c2ccccc2)cc1 | -1 | 1 | 0 | 0 | 0 | nt | nt
COc1ccc(-n2ncc(Cl)c(Cl)c2=O)cc1 | -1 | 0 | nt | -2 | -2 | nt | nt
Cc1cccc(/C(N)=N/OC(=O)c2ccoc2C)c1 | 0 | 9 | 2 | 5 | 1 | nt | nt
Fc1ccccc1-c1nc(-c2ccc(-c3nn[nH]n3)cc2)no1 | -1 | 6 | 4 | 2 | 1 | nt | nt
C=CCN=C1NC(c2cccc(Cl)c2)C(C(=O)OC)=C(C)N1Cc1cccc(C(F)(F)F)c1 (configuration not stated) | -1 | 1 | nt | 0 | -1 | nt | nt
COc1cc(C=C2C(=O)c3ccccc3C2=O)cc(OC)c1OC | 0 | 2 | 3 | 3 | 0 | nt | nt
O=C(NCC1COc2ccccc2O1)c1ccc(Cl)c(S(=O)(=O)N2CCCC2)c1 (configuration not stated) | -1 | -1 | -1 | 0 | -1 | nt | nt
COC(=O)c1ccc(C(=O)OC)c(NC2=NS(=O)(=O)c3ccccc32)c1 | 0 | -1 | 0 | -1 | 0 | nt | nt
Cc1csc(NC(=O)Nc2cccc(Cl)c2)n1 | 0 | 17* | 1 | 4 | 2 | 14* | 1
C[C@H](O)[C@@H]1C(=O)N2CCc3c([nH]c4c(-c5ccccc5)cccc34)[C@@H]2C[C@@H]1N(C)C(=O)Nc1cccc2ccccc12 | -1 | -3 | nt | 2 | 0 | nt | nt
O=C(COC(=O)c1ccc(S(=O)(=O)N2CCOCC2)cc1)NCc1cccs1 | -1 | -1 | 0 | -1 | 0 | nt | nt
CC(NC(=O)/C(C#N)=C/c1cccs1)c1ccccc1 (configuration not stated) | -2 | -2 | -2 | -1 | -2 | nt | nt
COC(=O)[C@]12C[C@H](CC(=O)N3CCC(c4ccccc4)CC3)C(=O)N(CCc3ccc(OC)c(OC)c3)C1=C[C@H](C1CCCC1)O[C@@H]2C | -2 | 4 | nt | 1 | -1 | nt | nt
O=[N+]([O-])c1ccc(O)c(/C=N/Nc2ccccc2Cl)c1 | 0 | 16* | 0 | 2 | 2 | 10 | 1
COc1ccc(C(=O)Nc2ccc(SC(F)F)cc2)cc1 | -1 | 15* | -1 | 2 | 1 | 12* | 0
Cc1cccc(N(C(=O)Nc2ccccc2)C2=NCC(C)S2)c1 (configuration not stated) | -1 | 15* | 4 | 2 | 1 | 4 | 0
Cc1cc(NC(=O)c2cccc(F)c2)ncc1NC(=O)c1ccco1 | 0 | 15* | 0 | 3 | 2 | 12* | 1
CCCCN(C(=O)COc1ccc(C)cc1OC)c1c(N)n(CCC)c(=O)[nH]c1=O | -2 | -3 | 1 | -2 | 0 | nt | nt
